# TEAD-YAP inh = TEAD-YAP interaction inhibition, primary screen, TEAD-YAP interaction inhibitor project, luminescence, HEK-TIYL cells; TEAD-Gal4/YAP UAS-luciferase luminescence; inhibition, % at 9.12 µM; 640,000 tested, 1.4% active; AID 1259422, 2018; in the data active = inhibition above about 32%;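 note: 0% = median of test compound wells and 100% = reference inhibitor wells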
# MITF primary = MITF inhibitors, primary screen, biochemical, AlphaScreen, human. AlphaScreen MITF homodimerization, bead proximity signal. inhibition, % at 2.6 µM. 650,000 tested, 0.91% active; in the data active = inhibition above about 50%;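 note: 0% = vehicle wells with protein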
# Target sequence (O75030 whole entry, looked up): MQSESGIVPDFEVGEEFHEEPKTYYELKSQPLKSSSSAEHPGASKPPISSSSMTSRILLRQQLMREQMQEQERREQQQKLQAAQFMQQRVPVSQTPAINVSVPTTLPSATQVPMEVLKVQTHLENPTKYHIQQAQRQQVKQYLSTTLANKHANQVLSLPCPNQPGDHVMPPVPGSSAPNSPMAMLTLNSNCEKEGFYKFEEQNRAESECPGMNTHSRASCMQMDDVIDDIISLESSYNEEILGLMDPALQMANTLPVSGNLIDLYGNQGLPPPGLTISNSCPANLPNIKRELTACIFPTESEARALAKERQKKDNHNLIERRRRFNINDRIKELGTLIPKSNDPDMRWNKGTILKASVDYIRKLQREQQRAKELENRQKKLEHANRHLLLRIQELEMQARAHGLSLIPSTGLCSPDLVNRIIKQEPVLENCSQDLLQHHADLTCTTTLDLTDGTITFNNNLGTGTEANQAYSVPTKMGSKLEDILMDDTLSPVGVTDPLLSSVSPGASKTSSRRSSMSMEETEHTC
# FBW7 act = FBW7 E3 ligase activators, primary screen, biochemical, AlphaScreen, human. AlphaScreen FBW7–phospho-cyclin E peptide binding, activator screen. AID 1259310, 2017. F-box/WD repeat-containing protein 7 (Homo sapiens), Q969H0. 650,000 tested, 0.13% active. normalized activity (activation), % at 26.1 µM; in the data active = normalized activity above about 1.9%;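 note: purified mutant Fbw7 with reduced substrate affinity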
# GPR151 ag = activators of human GPR151, primary screen, cell-based, PathHunter beta-arrestin, luminescence; 650,000 tested, 1% active; PathHunter beta-arrestin GPR151 cells; G-protein coupled receptor 151 (Homo sapiens), Q8TDV0; activation, % at 11.2 µM; in the data active = activation above about 4.9%;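 note: 0% = median of compound wells and 100% = cells with positive control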
# * = called active by the depositor; ! = a repeat was not active. The list is not random: actives were taken first. Their share in the collection is about 3.4%.
SMILES,TEAD-YAP inh,MITF primary,FBW7 act,GPR151 ag
COc1ccc(C)cc1S(=O)(=O)N(C)Cc1ccccc1,4,7,1,-1
Cc1cc(Sc2nc3c(C)cccn3c(=O)c2C=O)ncn1,-2,-1,1.9*,0
CCOc1ccccc1C1NC(=S)NC(C)=C1C(=O)OCc1ccccc1 (centres undefined),7,16,0,2
COc1ccc(C(=O)Nc2ccccc2[N+](=O)[O-])cc1,-34,7,0,0
Cc1cc(C(=O)N/N=C\c2ccccc2O)n[nH]1,-43,30,-2,0
C/C(=N\Nc1ccc(C(=O)O)cc1)c1cccc(Br)c1,-78,5,0,-2
Cc1cc(C)c(C(N)=O)c(SCC(=O)Nc2nccs2)n1,-3,2,0,0
c1ccc(CCNc2ccc3ncc(-c4ccc5c(c4)OCO5)n3n2)nc1,48*,-9,0,0
COc1cc(C2C=C(c3ccc(Cl)cc3)Nc3ncnn32)cc(OC)c1OC (centres undefined),64*,12,0,-1
O=C(CNC(=S)N(CCCN1CCOCC1)Cc1cccs1)NC1CCCc2ccccc21 (centres undefined),-4,4,0,1
CCOc1ccc(-c2cc(C(=O)N/N=C/c3ccccc3O)[nH]n2)cc1,50*,0,0,2
Cc1c(C(=O)OCCOC(C)C)[nH]c2c1C(=O)CC(c1ccco1)C2 (centres undefined),60*,5,0,0
c1ccc2[nH]c(-c3nc4ccccc4o3)nc2c1,84*,10,0,-11
COc1cc(Nc2nc(C)cc(Nc3ccc(N4CCOCC4)cc3)n2)cc(OC)c1OC,70*,7,0,0
Fc1ccccc1CSc1nnnn1-c1ccccc1F,-13,21,2.3*,-1
Cn1c(SCc2ccccc2)nnc1C1CCCN1C(=O)C1CCCO1 (centres undefined),8,4,0,-1
CCOc1ccc2nc(SCC(=O)Nc3nnc(CC)s3)sc2c1,-5,-25,0,3
O=C1Nc2c(I)cccc2C1=O,6,11,0,-1
COC(=O)CSc1nnc(-c2ccc(C)cc2)o1,1,4,0,-1
Cc1nc2sccn2c1CN1CCN(CCc2ccccc2)C(CCO)C1 (centres undefined),-5,19,0,-2
Cc1[nH]c2ccccc2c1C=Nc1ccc(S(N)(=O)=O)cc1,6,2,1,0
Cc1oc(-c2ccc(Cl)cc2)nc1CN1CCCC(C(=O)NCc2cccnc2)C1 (centres undefined),46*,12,1,-1
COc1cccc2sc(Nc3nc(-c4ccccn4)cs3)nc12,63*,-3,-2,0
CN1CCN(c2cc(-c3ccncc3)nc(-c3cccnc3)n2)CC1,61*,0,0,3
Cc1ccc2nc(/C=C/c3ccc([N+](=O)[O-])cc3)oc(=O)c2c1,-3,4,0,0
SMILES,TEAD-YAP inh,MITF primary,FBW7 act,GPR151 ag
CC1=C(C(=O)OC(C)C)C(c2ccncc2)C2=C(CC(c3ccccc3)CC2=O)N1 (centres undefined),9,8,2.1*!,0
O=C(Nc1ccc2oc(-c3ccc(I)cc3)nc2c1)c1ccc2c(c1)OCCO2,-17,-10,0,-1
Cc1cccc(C)c1OC(=O)C(C)N1C(=O)C2C3C=CC(C4CC34)C2C1=O (centres undefined),15,17,1,0
Cc1c(Cl)cccc1N1C(N)=C(C#N)C(c2ccc(Br)cc2)C2=C1CCCC2=O (centres undefined),-1,11,0,1
COC(CN1C(=O)C(=O)/C(=C(\O)c2ccccc2)C1c1ccccc1)OC (centres undefined),7,-1,0,1
COC(=O)C(Cc1c[nH]c2ccccc12)NC(=O)C(C)C (centres undefined),3,24,0,1
O=[N+]([O-])c1ccc(Sc2nnnn2-c2ccccc2)c2ccncc12,50*,4,0,-1
COc1cc(C(=O)/C=C/Nc2ccc(C)cc2O)cc(OC)c1OC,49*,5,0,-1
COc1ccc2c(c1)CC(C(=O)Nc1ccc(-c3cn[nH]c3)cc1N(C)CCN1CCOCC1)CO2 (centres undefined),1,10,0,0
CCN(CC)C(=O)CSc1nc2n[nH]c(C)c2c(=N)n1-c1ccc(Oc2ccccc2)cc1,42*,10,0,1

# Source: PubChem (The Scripps Research Institute Molecular Screening Center)
